Measurements published in PubChem BioAssay (NCATS).
Several values for one entry are separate records, joined by “and”; a condition that tells them apart may be missing. Equal values may be shown once. Results filed as inconclusive are left out. Activity calls are given as the source filed them. Unless noted, calls come from the whole dose curve; as a rule, active = well fitted curve in the direction sought with a large enough effect; inconclusive = small, poorly fitted or top-dose-only effect, or another doubt; inactive = no such curve, though single readings can be large; an effect the other way counts as inactive or inconclusive.

What was measured:
[1] = Cell Viability - N2a (AID 540); settings: N2a mouse neuroblastoma cell viability; activity change, negative = cytotoxicity: at 92.2 µM (top of the series);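 note: cells exposed to compound for 40 h at 37 °C; plate controls were DMSO alone for no effect and tamoxifen control for full effect; nearly all actives have a fitted effect of over 45% in size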
Summary of the method: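 First, 1500 N2a cells per well incubate 5 hr at 37 °C; next, compounds are added and incubated 40 hr at 37 °C; finally CellTiter-Glo is added and luminescence read after 20 min, with AC50 derived by Hill modeling.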

[2] = Cell Viability - HUV-EC-C (AID 542);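 note: cells exposed to compound for 40 hours; % is set by controls: 0 for no effect and ±100 for the full control effect; nearly all actives have a fitted effect of over 35% in size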
Summary of the method: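 Decrease in cellular ATP, quantified by luciferase luminescence, reflects toxicity in normal human vascular endothelial HUV-EC-C cells given compound for 40 hr in complete culture medium. Values are AC50s from concentration-response curves.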

[3] = Cell Viability - H-4-II-E (AID 543);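 note: cells exposed to compound for 40 hours; % is set by controls: 0 for no effect and ±100 for the full control effect; nearly all actives have a fitted effect of over 35% in size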
Summary of the method: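 Here, cytotoxicity is measured in the rat hepatoma line H-4-II-E as loss of intracellular ATP after 40 hr compound treatment, detected by luciferase luminescence.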

[4] = Cell Viability - LYMP1-002 - Assay at 40 hr (AID 994);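 note: 0% = DMSO only and full inhibition = 92 µM tetraoctylammonium bromide; nearly all actives have a fitted effect of over 60% in size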
Summary of the method: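 Viability in the human lymphoblastoid line was measured as intracellular ATP via CellTiter-Glo after 40 hr compound exposure. Tetraoctylammonium bromide served as positive control.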

[5] = target: Estrogen receptor (Homo sapiens) (UniProt P03372); assay: qHTS assay for small molecule agonists of estrogen receptor alpha signaling (AID 588514; calls by dose curve;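 note: 0% = vehicle only and 100% = reference agonist; nearly all actives have a fitted effect of over 70% in size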)
Summary of the method: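 Reporter-gene assay. […] controls beta-lactamase in HEK 293 GripTite cells; after 18 hrs with compound, CCF4 substrate is added for 2 hrs and fluorescence is read.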

[6] = target: Bile acid receptor (Homo sapiens) (UniProt Q96RI1); assay: qHTS assay for small molecule agonists of farnesoid X receptor signaling (AID 588527; calls by dose curve;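 note: 0% = vehicle basal and 100% = reference agonist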); settings: HEK293T FXR-UAS-bla, beta-lactamase ratio, 16 h; stronger effect = higher value
Summary of the method: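 Agonist-mode beta-lactamase reporter in GeneBLAzer FXR-UAS-bla HEK293T cells, titration up to 92 uM, 16 h exposure at 37 C, CCF4 fluorescence. Response scaled to DMSO (0%) and 100 uM chenodeoxycholic acid (100%), then Hill-fitted for EC50 and efficacy.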

[7] = target: Peroxisome proliferator-activated receptor delta (Homo sapiens) (UniProt Q03181); assay: qHTS assay for small molecule agonists of peroxisome proliferator-activated receptor delta signaling (AID 588534; calls by dose curve;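 note: 0% = DMSO basal wells and 100% = positive control agonist at 10 µM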)
Summary of the method: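 Reporter cells were plated and held 5 hrs at 37 C before compounds were added. After 18 hrs at 37 C, CCF4 dye was loaded for 2 hrs at RT and fluorescence measured.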

[8] = qHTS assay for small molecule antagonists of peroxisome proliferator-activated receptor delta signaling (AID 588535; active = well fitted inhibition curve with a large enough effect in the signal ratio, with a control signal flat, not every such curve was filed as active; the % refers to the signal ratio;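 for max response: cells co-treated with a PPAR-delta agonist as stimulator during compound exposure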); settings: HEK293T PPARd-UAS-bla, beta-lactamase FRET ratio, 18 h; 460 nm channel
Summary of the method: (§1)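 Cells were seeded at 4000 per well in assay medium containing 2% charcoal/dextran FBS and held 5 hrs at 37 C. Compounds were then added for 18 hrs. CCF4 substrate was applied for 2 hrs at room temperature before fluorescence reading.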

[9] = target: Peroxisome proliferator-activated receptor delta (Homo sapiens) (UniProt Q03181); assay: as above
Summary of the method: as §1

[10] = target: Peroxisome proliferator-activated receptor gamma (Homo sapiens) (UniProt P37231); assay: qHTS assay for small molecule agonists of peroxisome proliferator-activated receptor gamma signaling (AID 588536; active = well fitted curve in the direction sought with a large enough effect in the signal ratio, with a control signal flat, not every such curve was filed as active; the % refers to the signal ratio;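 note: 0% = DMSO basal wells and 100% = rosiglitazone at 2 µM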)
Summary of the method: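 Ratiometric blue/green fluorescence (405 nm excitation; 460 and 530 nm emission) from CCF4-loaded HEK293 reporter cells serves as signal. Exposure to test compounds lasts 16 h at 37 C in medium containing 1% charcoal/dextran-treated serum.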

[11] = target: Vitamin D3 receptor (Homo sapiens) (UniProt P11473); assay: qHTS assay for small molecule antagonists of vitamin D receptor signaling (AID 588541; calls by dose curve;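 note: receptor activated by calcitriol during compound treatment; % is set by controls: 0 for no effect and ±100 for the full control effect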)
Summary of the method: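 VDR-UAS-bla HEK293T cells in 2% charcoal-stripped FBS were stimulated with 1-alpha,25-dihydroxyvitamin D3 (3 nM final) plus compound for 16 h at 37 C. The beta-lactamase CCF4 readout was normalized to 50 nM agonist and DMSO, and Hill fits gave IC50.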

[12] = target: Vitamin D3 receptor (Homo sapiens) (UniProt P11473); assay: qHTS assay for small molecule agonists of vitamin D receptor signaling (AID 588543; calls by dose curve;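 note: 0% = DMSO basal and 100% = reference agonist control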)
Summary of the method: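 Measured: β-lactamase reporter activity (CCF4, 405 nm excitation, 460/530 nm emission) in HEK293T VDR-UAS-bla cells after 16 h compound exposure at 37 °C. Normalization against 50 nM 1α,25-dihydroxyvitamin D3 and DMSO; Hill-fit EC50.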

[13] = MultiTox-Fluor Cytotoxicity Assay - LYMP1-001 - Live Cells (AID 947);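 note: 0% = DMSO only and full inhibition = tetraoctylammonium bromide control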
[14] = MultiTox-Fluor Cytotoxicity Assay - LYMP1-002 - Dead Cells (AID 960);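 note: 0% = DMSO and 100% = tetraoctylammonium bromide; nearly all actives have a fitted effect of over 60% in size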
Summary of the method: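 Acute cytotoxicity in a human lymphoblastoid line is scored as rising dead-cell protease signal after 16 hr exposure at 37 C, measured fluorometrically (485/520).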

[15] = Cell Viability - LYMP2-005 (AID 967);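 note: plate controls were DMSO only for no effect and 92 µM tetraoctylammonium bromide control for full effect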
Summary of the method: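 Luciferase-based ATP quantitation served as the viability measure in human lymphoblastoid LYMP2-005 cells exposed to test compounds for 24 h at 37 C in complete culture medium. Potency (AC50) was obtained by fitting concentration-response curves with the Hill equation.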

[16] = target: Peroxisome proliferator-activated receptor gamma (Homo sapiens) (UniProt P37231); assay: qHTS assay for small molecule antagonists of peroxisome proliferator-activated receptor gamma signaling (AID 588537; active = well fitted inhibition curve with a large enough effect in the signal ratio, with a control signal flat, not every such curve was filed as active; the % refers to the signal ratio;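 note: reporter cells co-stimulated with 50 nM rosiglitazone agonist during compound treatment; % of control where 0% means no effect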)
Summary of the method: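 Step one: plate 3000 HEK293 UAS-bla cells per well in medium with 1% stripped serum and hold 6-6.5 h at 37 C. Step two: add compound and 50 nM agonist for 16 h. Step three: CCF4 loading, fluorescence read.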

[17] = qHTS assay for small molecule agonists of the antioxidant response element (ARE) signaling pathway (AID 651741; active = well fitted activation curve with a large enough effect in the signal ratio; the % refers to the signal ratio; note: potency is the fitted concentration of half-maximal effect; for activation: % of control where 0% means no effect)
Summary of the method: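 HepG2 ARE-bla cells plated at 2,000 cells/well and incubated 5 h at 37 C/5% CO2 received 23 nL compound in DMSO. After 16 h at 37 C, LiveBLAzer B/G FRET substrate was applied for 2 h at room temperature and fluorescence read.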

[18] = target: Glucocorticoid receptor (Homo sapiens) (UniProt P04150); assay: qHTS assay for small molecule agonists of glucocorticoid receptor signaling (AID 588532; active = well fitted curve in the direction sought with a large enough effect in the signal ratio, with a control signal flat; the % refers to the signal ratio;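 note: 100% = dexamethasone at 0.1 µM and 0% = DMSO only wells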); settings: HeLa MMTV-bla, beta-lactamase ratio, agonist, 18 h; stronger effect = higher value; percent of dexamethasone control, DMSO zero
Summary of the method: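 HeLa GRE-bla reporter cells; 18 h compound exposure at 37 C; 2 h CCF4 loading at room temperature; fluorescence at 460 and 530 nm; EC50 by Hill equation.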

[19] = target: Glucocorticoid receptor (Homo sapiens) (UniProt P04150); assay: qHTS assay for small molecule antagonists of glucocorticoid receptor signaling (AID 588533; active = well fitted inhibition curve with a large enough effect in the signal ratio, with a control signal flat, not every such curve was filed as active; the % refers to the signal ratio; note: % is set by controls: 0 for no effect and ±100 for the full control effect)
Summary of the method: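 Antagonist-mode qHTS: compound titrations added to GRE-bla HeLa cells, then dexamethasone 2 nM final; 18 h, 37 C. CCF4 FRET fluorescence normalized to dexamethasone and DMSO; IC50 from Hill fit.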

[20] = qHTS assay for small molecule activators of the nuclear factor-kappa B (NF-kB) signaling pathway (AID 651749; active = well fitted activation curve with a large enough effect in the signal ratio; the % refers to the signal ratio; note: % of control where 0% means no effect); settings: NF-kB-bla ME-180 cells, beta-lactamase FRET ratio, 16 h; stronger effect = higher value
Summary of the method: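 Incubation lasted 16 hr at 37C in 5% CO2 after 23 nL compound addition to ME-180 NF-kB-bla cells. Activation appears as beta-lactamase-mediated FRET loss.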

Chain of Peroxisome proliferator-activated receptor delta (Homo sapiens) (Q03181 whole entry, looked up): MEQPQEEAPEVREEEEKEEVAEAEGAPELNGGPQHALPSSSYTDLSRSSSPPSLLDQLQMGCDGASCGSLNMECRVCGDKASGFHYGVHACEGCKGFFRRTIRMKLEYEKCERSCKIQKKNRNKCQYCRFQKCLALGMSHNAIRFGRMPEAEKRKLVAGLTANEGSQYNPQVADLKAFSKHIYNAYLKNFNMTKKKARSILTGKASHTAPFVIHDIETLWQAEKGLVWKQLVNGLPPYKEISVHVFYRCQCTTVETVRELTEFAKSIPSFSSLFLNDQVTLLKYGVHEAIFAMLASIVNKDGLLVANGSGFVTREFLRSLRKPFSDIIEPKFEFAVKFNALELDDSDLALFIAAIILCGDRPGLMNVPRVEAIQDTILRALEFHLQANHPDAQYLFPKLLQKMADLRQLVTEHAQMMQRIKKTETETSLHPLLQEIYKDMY
Chain of Glucocorticoid receptor (Homo sapiens) (P04150 whole entry, looked up): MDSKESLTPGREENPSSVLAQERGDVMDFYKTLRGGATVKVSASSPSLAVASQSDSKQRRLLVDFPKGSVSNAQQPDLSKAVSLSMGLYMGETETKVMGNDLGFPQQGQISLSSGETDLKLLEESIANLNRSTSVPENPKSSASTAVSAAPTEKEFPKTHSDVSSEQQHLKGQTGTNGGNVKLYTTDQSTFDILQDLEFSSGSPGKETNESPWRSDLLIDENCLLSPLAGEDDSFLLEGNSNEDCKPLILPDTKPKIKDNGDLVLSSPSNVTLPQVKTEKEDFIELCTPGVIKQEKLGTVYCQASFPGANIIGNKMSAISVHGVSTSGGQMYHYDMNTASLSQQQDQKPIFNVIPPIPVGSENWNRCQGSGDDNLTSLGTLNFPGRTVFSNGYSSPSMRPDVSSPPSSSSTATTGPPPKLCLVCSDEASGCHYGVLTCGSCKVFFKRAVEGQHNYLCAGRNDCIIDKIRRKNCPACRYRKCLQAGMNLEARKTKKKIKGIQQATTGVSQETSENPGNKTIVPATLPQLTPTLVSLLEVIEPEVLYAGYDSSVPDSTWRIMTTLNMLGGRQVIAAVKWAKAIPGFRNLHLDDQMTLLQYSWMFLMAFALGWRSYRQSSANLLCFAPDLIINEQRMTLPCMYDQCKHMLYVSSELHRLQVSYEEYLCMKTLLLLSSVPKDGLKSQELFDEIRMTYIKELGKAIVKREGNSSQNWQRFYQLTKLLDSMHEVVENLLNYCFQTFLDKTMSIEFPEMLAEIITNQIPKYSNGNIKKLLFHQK
Chain of Bile acid receptor (Homo sapiens) (Q96RI1 whole entry, looked up): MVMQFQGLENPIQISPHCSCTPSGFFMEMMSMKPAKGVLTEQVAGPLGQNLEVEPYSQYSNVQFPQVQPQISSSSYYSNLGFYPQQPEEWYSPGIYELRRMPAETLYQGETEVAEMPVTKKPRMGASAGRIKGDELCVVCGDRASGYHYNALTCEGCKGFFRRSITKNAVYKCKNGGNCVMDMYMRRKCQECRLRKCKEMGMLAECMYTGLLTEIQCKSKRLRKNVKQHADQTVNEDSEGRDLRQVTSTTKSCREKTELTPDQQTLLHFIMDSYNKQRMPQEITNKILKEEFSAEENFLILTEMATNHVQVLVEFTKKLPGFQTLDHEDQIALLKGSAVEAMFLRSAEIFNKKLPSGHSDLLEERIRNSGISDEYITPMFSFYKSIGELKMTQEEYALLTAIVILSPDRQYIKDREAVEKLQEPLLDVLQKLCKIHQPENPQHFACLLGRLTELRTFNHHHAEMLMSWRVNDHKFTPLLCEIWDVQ
Chain of Peroxisome proliferator-activated receptor gamma (Homo sapiens) (P37231 whole entry, looked up): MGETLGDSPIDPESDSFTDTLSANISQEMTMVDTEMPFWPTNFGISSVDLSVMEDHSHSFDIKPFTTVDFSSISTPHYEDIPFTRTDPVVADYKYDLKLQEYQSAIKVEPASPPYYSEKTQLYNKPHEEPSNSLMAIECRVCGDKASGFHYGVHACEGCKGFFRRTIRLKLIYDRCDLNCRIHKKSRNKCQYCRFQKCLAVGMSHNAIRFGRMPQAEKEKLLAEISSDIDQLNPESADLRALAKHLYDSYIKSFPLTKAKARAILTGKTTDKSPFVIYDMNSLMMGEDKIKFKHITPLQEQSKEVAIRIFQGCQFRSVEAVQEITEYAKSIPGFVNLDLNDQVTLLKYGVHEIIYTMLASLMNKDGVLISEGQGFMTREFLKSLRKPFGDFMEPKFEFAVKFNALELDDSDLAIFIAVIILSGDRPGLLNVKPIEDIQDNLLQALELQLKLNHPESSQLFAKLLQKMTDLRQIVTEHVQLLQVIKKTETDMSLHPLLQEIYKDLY
Chain of Vitamin D3 receptor (Homo sapiens) (P11473 whole entry, looked up): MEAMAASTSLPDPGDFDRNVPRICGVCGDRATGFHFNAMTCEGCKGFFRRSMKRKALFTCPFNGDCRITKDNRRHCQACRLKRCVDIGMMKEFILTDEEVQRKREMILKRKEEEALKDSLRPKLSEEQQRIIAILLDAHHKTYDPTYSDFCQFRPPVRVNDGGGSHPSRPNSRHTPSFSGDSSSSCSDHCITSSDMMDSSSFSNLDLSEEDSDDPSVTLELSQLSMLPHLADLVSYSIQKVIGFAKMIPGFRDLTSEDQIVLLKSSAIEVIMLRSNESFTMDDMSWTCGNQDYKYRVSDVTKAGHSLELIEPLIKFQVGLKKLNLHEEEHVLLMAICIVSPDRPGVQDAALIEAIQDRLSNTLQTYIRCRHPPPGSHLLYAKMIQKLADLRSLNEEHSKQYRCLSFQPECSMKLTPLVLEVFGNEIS
Chain of Estrogen receptor (Homo sapiens) (P03372 whole entry, looked up): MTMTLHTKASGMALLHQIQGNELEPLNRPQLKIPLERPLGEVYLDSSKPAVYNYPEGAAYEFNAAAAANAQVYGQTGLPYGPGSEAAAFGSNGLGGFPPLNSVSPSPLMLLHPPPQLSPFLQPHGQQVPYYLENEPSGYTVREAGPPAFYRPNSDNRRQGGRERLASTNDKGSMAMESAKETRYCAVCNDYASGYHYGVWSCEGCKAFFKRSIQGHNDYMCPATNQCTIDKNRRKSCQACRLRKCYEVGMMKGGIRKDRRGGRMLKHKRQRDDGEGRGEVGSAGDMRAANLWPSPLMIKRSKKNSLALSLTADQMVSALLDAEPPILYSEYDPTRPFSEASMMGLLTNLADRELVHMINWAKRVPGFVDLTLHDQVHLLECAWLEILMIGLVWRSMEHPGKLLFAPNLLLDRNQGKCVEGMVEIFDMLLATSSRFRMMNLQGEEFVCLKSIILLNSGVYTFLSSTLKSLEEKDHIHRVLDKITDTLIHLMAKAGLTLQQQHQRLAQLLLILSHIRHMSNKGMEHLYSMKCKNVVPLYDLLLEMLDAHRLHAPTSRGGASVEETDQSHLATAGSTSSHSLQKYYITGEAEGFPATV

CC(C)OS(C)(=O)=O
inactive: Potency [1] | Potency [2] | Potency [3] | Potency [4] | Potency [5] | activation [6] -3.78% | outcome [7] | outcome [9] | outcome [10] | outcome [11] | outcome [12]
-20%: max response [8]

c1ccc2c(c1)CCNC2
inactive: Potency [1] | Potency [2] | Potency [3] | outcome [13] | Potency [14] | Potency [15] | Potency [4] | outcome [9] | outcome [10] | Potency [16] | outcome [11] | outcome [12] | Potency [17]
5.94%: max response [8]

O=[N+]([O-])c1ccc2c3c(cccc13)CC2
24.6%: max response [8]
inactive: Potency [1] | Potency [3] | Potency [14] | Potency [15] | Potency [4] | Potency [5] | activation [6] -0.314% and -0.559% | activation [18] -4.28% and -4.51% | outcome [19] | outcome [7] | outcome [9] | outcome [10] | Potency [16] | outcome [11] | outcome [12] | activation [20] -1.76% and -1.52%

Nc1ccc(Cl)c(Cl)c1
inactive: Potency [1] | Potency [3] | Potency [14] | Potency [4] | outcome [9] | outcome [10] | outcome [11] | outcome [12] | activation [20] 0.145%
-10.6%: max response [8]

CCSC(=O)N1CCCCCC1
active: Potency [17] 66.8 µM
-18%: max response [8]
inactive: Potency [1] | Potency [3] | outcome [13] | Potency [14] | Potency [15] | Potency [4] | Potency [5] | outcome [7] | outcome [9] | Potency [16] | outcome [11] | activation [20] 0.506% and -0.843%

[O-][Cl+]O
inactive: Potency [1] | Potency [2] | Potency [3] | outcome [13] | Potency [14] | Potency [15] | Potency [4] | Potency [5] | activation [18] 9.28% | outcome [7] | outcome [11] | Potency [17] | activation [20] -0.295%

CCOP(=S)(OCC)Oc1nc(Cl)c(Cl)cc1Cl
active: Potency [17] 37.6 µM [middle of 4 runs]
inactive: Potency [2] | Potency [3] | Potency [15] | Potency [4] | Potency [5] | activation [6] -1.55% [middle of 4 runs] | activation [18] 0.796% [middle of 4 runs] | outcome [19] | outcome [7] | outcome [9] | outcome [10] | Potency [16] | outcome [11] | outcome [12]
21.6%: max response [8]

O=P(OCCCl)(OCCCl)OCCCl
inactive: Potency [1] | Potency [2] | Potency [3] | Potency [14] | Potency [15] | Potency [4] | activation [6] -0.898% | outcome [19] | outcome [9] | outcome [12] | Potency [17]
19.2%: max response [8]

O=C(Cc1ccccc1)OCc1ccccc1
inactive: Potency [1] | Potency [2] | Potency [3] | outcome [13] | Potency [14] | Potency [15] | Potency [4] | Potency [5] | activation [6] -3.22% | activation [18] 0.186% | outcome [7] | outcome [9] | outcome [10] | outcome [12]
18.5%: max response [8]

CN(C)C(=O)Nc1ccc(Cl)cc1
inactive: Potency [1] | Potency [3] | outcome [13] | Potency [14] | activation [6] 0.657% and 0.9% | activation [18] 8.83% and -10.8% | outcome [19] | outcome [9] | outcome [10] | Potency [16] | outcome [11] | outcome [12] | Potency [17]
-2.77% and 22.5%: max response [8]

Cc1cccc(N)c1C
inactive: Potency [1] | Potency [3] | outcome [13] | Potency [14] | Potency [15] | activation [6] -3.96% | outcome [19] | outcome [7] | outcome [10] | outcome [12] | Potency [17] | activation [20] -0.847%

O=C(O)CBr
inactive: Potency [1] | Potency [2] | Potency [3] | outcome [13] | Potency [15] | Potency [4] | outcome [7] | outcome [9] | Potency [16] | outcome [12] | activation [20] -0.961%
-19.5%: max response [8]

C=CCCC#N
inactive: Potency [1] | Potency [2] | Potency [3] | outcome [13] | Potency [14] | Potency [4] | Potency [5] | activation [6] -0.315% | activation [18] -1.36% | outcome [7] | outcome [10] | outcome [11] | outcome [12] | activation [20] 0.189%

Oc1cc(Cl)cc(Cl)c1
inactive: Potency [2] | Potency [3] | outcome [13] | Potency [14] | Potency [15] | Potency [4] | activation [18] 6.41% | outcome [19] | outcome [7] | Potency [16] | outcome [11] | outcome [12]

C=CC#N
inactive: Potency [1] | Potency [2] | outcome [13] | Potency [14] | Potency [15] | Potency [4] | Potency [5] | activation [18] -6.69% | outcome [19] | Potency [16] | outcome [12] | Potency [17] | activation [20] -0.054%

Clc1cccc(Cl)c1Cl
inactive: Potency [1] | Potency [3] | Potency [15] | Potency [4] | activation [18] -0.532% | outcome [19] | outcome [7] | outcome [9] | outcome [10] | Potency [16] | outcome [12] | Potency [17] | activation [20] -0.304% and 0.362%
-24.3%: max response [8]

CN(C)N=O
inactive: Potency [1] | Potency [2] | Potency [3] | outcome [13] | Potency [14] | activation [6] -0.99% | activation [18] -2.94% | outcome [19] | outcome [10] | outcome [11] | outcome [12] | Potency [17]

CC12CC1(C)C(=O)N(c1cc(Cl)cc(Cl)c1)C2=O (stereo unspecified)
inactive: Potency [1] | Potency [2] | outcome [13] | Potency [14] | Potency [15] | Potency [4] | activation [18] -1.15% and -3.35% | outcome [19] | outcome [7] | outcome [9] | outcome [10] | Potency [16] | outcome [11] | activation [20] -0.629% and -1.26%
-1.5% and 19.3%: max response [8]
